Bioassay records: PubChem, NMMLSC
An excerpt weighted towards active compounds, which were near 1.2% of everything screened.
RGS16-Gao HTS = modulates binding between human RGS16 and Galphao; O15492+P09471; binding response (% of control), % at 10 µM; 0.38% of 220,000 active; bead-based flow cytometry RGS16-Galphao binding, fluorescence; actives lie on both sides; AID 1441;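 note: Galphao activated by GDP with aluminum fluoride before binding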
RGS7-Gao reg = modulates binding of RGS7 to human Galphao | AID 1439 | P09471 | Multiplexed bead flow cytometry; actives lie on both sides | 0.35% of 220,000 active | binding response (% of control), % at 10 µM; in the data active = binding response below about 49% or above about 150%; inconclusive = no clear call, values can overlap the other calls; inactive = in between;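 note: fluorescent Galphao held in activated GDP-AlF4 state binding bead-coupled RGS7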
RGS4-Gao reg = modulates binding of RGS4 to human Galphao. Multiplexed bead flow cytometry; actives lie on both sides. binding response (% of control), % at 10 µM. 0.33% of 220,000 active. AID 1415; in the data active = binding response below about 49% or above about 150%; inactive = in between;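 note: fluorescent Galphao activated with aluminum fluoride binding bead-coupled RGS4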
RGS8-Gao = human RGS8-Galphao interaction regulation. response (percent of control binding), % at 10 µM. multiplexed bead flow cytometry, RGS8-Galphao binding; actives lie on both sides. 0.34% of 220,000 active. AID 1423; in the data active = response below about 60% or above about 140%; inactive = in between;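 note: Galphao activated as the GDP aluminium fluoride complex binding bead-coupled RGS8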
GSH bead fluor = compound fluoresces at 488/530 nm on GSH beads; GSH beads flow cytometry, compound fluorescence 488/530 nm; hits give high values; fluorescence (KMESF) at 10 µM; 0.25% of 190,000 active; in the data active = fluorescence above about 89;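 note: glutathione beads carrying GST-tagged Bcl family fusion proteins plus one bare bead set; values are compound well signal with DMSO vehicle wells as background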
Avidin fluor = compound fluoresces at 488/530 nm on avidin beads | compound fluorescence 488/530 nm, flow cytometry; hits give high values | fluorescence (KMESF) at 10 µM | 0.38% of 220,000 active | AID 1775; in the data active = fluorescence above about 47
RGS-Gao = RGS4-Galphao interaction regulator (human); shares compounds with RGS16-Gao HTS; multiplexed bead flow cytometry, RGS–Galpha-o binding; RGS4–Galpha-o binding response, % at 10 µM; 99% of 1,600 active; AID 1504;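 note: fluorescently labeled Galpha-o bound to GDP with aluminium fluoride binding biotinylated RGS beads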
Avidin counter = counter-screen: compounds disrupting biotin binding to avidin beads | shares compounds with RGS16-Gao HTS | 1,700 tested, under 10 active | streptavidin beads, fluorescein-biotin binding, flow cytometry | inhibition, % at 10 µM | AID 1783;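 active = inhibition above 50%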;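 note: median green fluorescence of gated singlet beads compared with DMSO control wells; 0% = DMSO wells and 100% = complete loss of bead fluorescence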
RGS8-Gao confirm = confirmation of regulators of human RGS8-Galphao interaction | shares compounds with RGS16-Gao HTS | bead-based flow cytometry RGS8-Galphao binding, fluorescence; actives lie on both sides | binding response (% of control), % at 10 µM | 3% of 1,700 active; in the data active = binding response below about 72% or above about 130%; inactive = in between;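 note: Galphao activated as GDP AlF4 complex before binding bead RGS8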
RGS7-Gao single = confirmation of regulators of human RGS7-Galphao interaction. shares compounds with RGS16-Gao HTS. bead-based flow cytometry RGS7-Galphao binding; actives lie on both sides. response (percent of control binding), % at 10 µM. 7.8% of 1,700 active. AID 1837; in the data active = response below about 75% or above about 130%; inactive = in between;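 note: fluorescent Galphao activated with GDP and aluminum fluoride binding bead-coupled RGS7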
RGS16-Gao single = confirmation of regulators of human RGS16-Galphao interaction. response (% of control binding), % at 10 µM. bead-based flow cytometry, RGS16-Galphao binding; actives lie on both sides. shares compounds with RGS16-Gao HTS. 4% of 1,700 active; in the data active = response below about 74% or above about 130%; inactive = in between;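 note: Galphao activated as the GDP aluminium fluoride complex binding bead-coupled RGS16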
RGS4-Gao single = confirmation of regulators of human RGS4-Galphao interaction | shares compounds with RGS16-Gao HTS | binding response (% of control), % at 10 µM | AID 1840 | 4% of 1,700 active | RGS4-Galphao binding, multiplexed bead flow cytometry; actives lie on both sides; in the data active = binding response below about 74% or above about 130%; inactive = in between
RGS19-Gao single = confirmation of regulators of human RGS19-Galphao interaction; shares compounds with RGS16-Gao HTS; bead-based flow cytometry RGS19-Galphao binding; actives lie on both sides; response (percent of control binding), % at 10 µM; 5% of 1,700 active; in the data active = response below about 50% or above about 160%; inactive = in between;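 note: 100% = no compound control and 0% = blank background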
Target sequence (P09471 whole entry, looked up): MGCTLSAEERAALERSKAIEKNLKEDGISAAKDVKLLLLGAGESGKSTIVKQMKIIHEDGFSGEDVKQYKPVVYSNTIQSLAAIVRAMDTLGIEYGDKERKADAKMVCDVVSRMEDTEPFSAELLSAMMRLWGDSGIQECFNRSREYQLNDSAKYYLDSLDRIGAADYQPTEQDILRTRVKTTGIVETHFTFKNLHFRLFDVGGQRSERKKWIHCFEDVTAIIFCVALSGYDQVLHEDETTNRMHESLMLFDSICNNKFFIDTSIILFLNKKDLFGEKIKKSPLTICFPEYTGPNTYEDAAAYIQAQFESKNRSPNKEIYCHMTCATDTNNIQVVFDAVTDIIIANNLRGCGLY
Target sequence (P49795 whole entry, looked up): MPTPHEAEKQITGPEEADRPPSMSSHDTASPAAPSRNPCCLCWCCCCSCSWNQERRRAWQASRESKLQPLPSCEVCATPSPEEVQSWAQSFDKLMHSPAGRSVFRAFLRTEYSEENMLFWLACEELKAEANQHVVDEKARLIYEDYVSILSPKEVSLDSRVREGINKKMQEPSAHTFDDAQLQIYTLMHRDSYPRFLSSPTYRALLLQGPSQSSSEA
Active calls of the source: *; [ ] = another dose, or the depositor's remark. Unless noted, the rule behind the calls is not given here.

How did O=C(O/N=C1/CCCc2occc21)c1ccc(Cl)cc1Cl do in these assays?
RGS16-Gao HTS: 102; RGS7-Gao reg: inconclusive; RGS4-Gao reg: 104; RGS8-Gao: 101; Avidin fluor: 6

What do the screens show for `NC(=O)C1CCCN(C(=O)c2ccc(Cl)cc2)C1` (stereo not drawn)?
RGS16-Gao HTS: 99; RGS7-Gao reg: 98; RGS4-Gao reg: 97; RGS8-Gao: 98; GSH bead fluor: 39; Avidin fluor: 9

Results for CCOC(=O)c1c(C)oc2ccc(NS(=O)(=O)c3cccs3)cc12 ?
RGS16-Gao HTS: 95; RGS7-Gao reg: 100; RGS4-Gao reg: 103; RGS8-Gao: 99; GSH bead fluor: 15; Avidin fluor: 14

How did COc1c(F)c(F)c(C(=O)Nc2ccc(N3CCN(Cc4ccccc4)CC3)cc2)c(F)c1F do in these assays?
RGS16-Gao HTS: 449; RGS7-Gao reg: 128; RGS4-Gao reg: 141; RGS8-Gao: 175*[activator]; GSH bead fluor: 10; Avidin fluor: 6; RGS-Gao: 141*; Avidin counter: -1; RGS8-Gao confirm: 98; RGS7-Gao single: 100; RGS16-Gao single: 99; RGS4-Gao single: 99; RGS19-Gao single: 103

How did Cc1ccc(S(=O)(=O)/N=C2/C=C(Sc3ncn[nH]3)C(=O)c3ccccc32)cc1 do in these assays?
RGS16-Gao HTS: 15*; RGS7-Gao reg: 79; RGS4-Gao reg: 87; RGS8-Gao: 64; GSH bead fluor: 8; Avidin fluor: 6; RGS-Gao: 87*

Results for COc1c(Cl)cc(Cl)cc1/C=C/C(=O)c1ccc(NC(=O)c2cccs2)cc1 ?
RGS16-Gao HTS: 9.2*; RGS7-Gao reg: 16*; RGS4-Gao reg: 25*; RGS8-Gao: 22*; GSH bead fluor: 10; Avidin fluor: -1; Avidin counter: 2; RGS8-Gao confirm: 100; RGS7-Gao single: 100; RGS16-Gao single: 101; RGS4-Gao single: 100; RGS19-Gao single: 103

Results for COc1ccc(S(=O)(=O)Cc2ccc(C(=O)NCCc3ccc(S(N)(=O)=O)cc3)o2)cc1 ?
RGS16-Gao HTS: 183*[activator]; RGS7-Gao reg: 110; RGS4-Gao reg: 105; RGS8-Gao: 121; GSH bead fluor: 22; Avidin fluor: 9; RGS-Gao: 105*; Avidin counter: -1; RGS8-Gao confirm: 107; RGS7-Gao single: 85; RGS16-Gao single: 110; RGS4-Gao single: 93; RGS19-Gao single: 66

How did CCCCOCCCNC1=NCCCCC1 do in these assays?
RGS16-Gao HTS: -11*; RGS7-Gao reg: 90; RGS4-Gao reg: 87; RGS8-Gao: 86; GSH bead fluor: 10; Avidin fluor: 13; RGS-Gao: 87*

What do the screens show for `Cc1cc(NC(=O)C2CC(=O)OC2c2ccccc2)no1` (stereo not drawn)?
RGS16-Gao HTS: 100; RGS7-Gao reg: 97; RGS4-Gao reg: 96; RGS8-Gao: 101; GSH bead fluor: 29; Avidin fluor: 13
